Source: PubChem BioAssay AID504465 (National Center for Advancing Translational Sciences (NCATS), 2011)
About 210 (10%) of roughly 2,100 compounds were called active. About 53% were inconclusive and are not listed. Calls come from the whole dose curve; as a rule, active = well fitted inhibition curve with a large enough effect; inconclusive = small, poorly fitted or top-dose-only effect, or effect the other way; inactive = no such curve, though single readings can be large or run the other way. Some of the results follow.

test: IN Cell qHTS Assay for Inhibitors of the mTORC1 Signaling Pathway in MEF (Tsc2-/-, p53-/-) Cells: Sytravon; details: phospho-rpS6 immunofluorescence, 24 h; series mostly up to 38.3 µM; activity, negative = inhibition: at the top concentration; note: nearly all actives have a fitted effect of over 60% in size
Source text: NIH Molecular Libraries Probe Production Centers Network [MLPCN] NIH Chemical Genomics Center [NCGC] MLPCN Grant: NS059428-01 Assay Submitter (PI): Blenis, John; Hoffman, Greg; Harvard University NCGC Assay Overview: Thee mammalian target of rapamycin (mTOR) is an intracellular serine/threonine kinase Aberrant regulation of mTOR signaling plays a causative role in a number of human diseases, including cancer, benign tumors such as lymphangioleiomyomatosis (LAM) and Tuberous Sclerosis Complex (TSC), and metabolic diseases such as diabetes and obesity. This project aims to identify inhibitors of ribosomal protein S6 (rpS6) phosphorylation. The phosphorylation of rpS6 is a key event downstream of mTOR activation. The assay uses a phospho-specific antibody of phospho-rpS6 to detect inhibitors of mTOR activation. Mutations in the Tsc1 and Tsc2 genes are the underlying genetic lesions responsible for TSC, causing constitutive activation of the mTORC1 pathway and leading to profound effects on cell metabolism. Aberrant metabolism in cancer has recently received significant attention as a target to develop therapeutic agents in the treatment of cancer1. As Tsc2-/- cells have lost the ability to respond to energy and growth factor deprivation, these cells are unable to properly down regulate cellular biosynthetic processes in response to metabolic stress, and are thus extremely sensitive to glucose deprivation-induced death.2 A central goal of this project is to explore the unique cell survival and metabolic properties of cells with Tsc1 or Tsc2 by screening for compounds that selectively target the Tsc2-/- MEFs by screening both Tsc2-/- and WT MEF cell lines. We hope to better understand these aspects of TSC physiology in order to exploit them for therapeutic benefit.
NCGC IN Cell Assay Protocol: For quantitative high throughput analysis of mTORC1 signaling, we developed a cell-based assay for immuno-fluorescence based detection of rpS6 phosphorylation on the Acumen Explorer that will be used a platform for the primary small molecule screen. Mouse embryonic fibroblasts (MEFs) are cultured in 1536-well plates using DMEM + 10% FBS. Twenty-four hrs after plating, test compounds (solubilized in DMSO) are delivered and incubated with the cells for 24 hrs at 37 degree Celsius. Following the incubation, media with compound is aspirated and the cells are fixed in 4% paraformaldehyde (PFA) containing PBS + 0.2% TX-100. Next, PFA is aspirated, cells are washed two times with PBS plus 0.2% TX-100 and the cells are blocked for 1 hr at room temperature (blocking buffer: LiCOR Blocking Buffer plus 0.2% TX-100). This is followed by aspiration and staining with Alexa-488 conjugated-phospho-rpS6 Ser235/236 antibody for 2 hours at room temperature (Cell Signaling Technology # 4803, 1:50 dilution in blocking buffer). Cells are washed two times with PBS plus 0.2% TX-100, and stained with 10 uM propidium iodide (PI) for 20-25 minutes for cell number measurement (1:500 dilution of Hoescht staining is also added for IN Cell imaging). Active wells which are selected (based on Acumen results) are imaged on the IN Cell 1000 (GE Healthcare) using the D360/40X and HQ480/40X excitation filters for the Hoechst and Alexa-488 cytoplasmic stains, respectively. The fluorescence emission filters used were HQ460/40M and HQ535/50M for the Hoechst and Alexa-488 cytoplasmic stains, respectively. The normalized phospho-S6 staining is calculated as the ratio of […] for the single concentration rapamycin control (7.5 nM) and DMSO columns. […] Inhibition of the pathway is defined based on the normalized phospho-S6 intensity in rapamycin treated cells. Each treatment is reported as the % positive cells in the well, where thresholds are defined by selecting wells with the highest and lowest signal and differentiating between the % non-active and % active populations. […]
Potency is the fitted concentration of half-maximal effect.

SMILES	Potency	activity, negative = inhibition
Nc1c(C(=O)Nc2cccc(Br)c2)sc2nc3c(cc12)N1CCC3CC1		-7.46% (inactive)
CCOc1ccc(NC(=O)c2cccn(Cc3cccc(Cl)c3)c2=O)cc1		-20.2% (inactive)
Cc1ccc(-n2c(/C=C/c3ccc(Br)s3)nc3ccccc3c2=O)cc1C		6.25% (inactive)
CCc1ccc(-n2nc(C)c3c2NC(=O)CSC3c2ccc(OC)cc2OC)cc1 (centres undefined)		-11.9% (inactive)
COc1ccc2nc(NC(=O)c3nc(S(=O)(=O)Cc4cccc(C)c4)ncc3Cl)sc2c1	16.5 µM (active)	
Cc1cccc(CN2CC=C(c3noc(CCC(=O)Nc4ccc(C)c(F)c4)n3)CC2)c1		-8.33% (inactive)
O=C(Nc1ccccc1)N(Cc1ccc2c(c1)OCO2)C1CCN(Cc2ccccc2)CC1		-11.5% (inactive)
CCOc1ccc(NC(=O)c2cc3c(C)nn(-c4ccccc4)c3s2)cc1	14.7 µM (active)	
O=c1oc2ccccc2cc1-c1cn2cc(Cc3ccc(F)cc3)sc2n1	1.65 µM (active)	
